Measured values reported in PubChem BioAssay (Tox21).
Results filed as inconclusive are left out. Calls of active or inactive are those of the source. Unless noted, the call rests on the fitted dose curve; in most records, active means well fitted curve in the direction sought with a large enough effect in the repeat runs; inconclusive means weak or mixed curves; inactive means no such curve, though single readings can be large; an effect the other way counts as inactive or inconclusive.

Columns and labels:
[1] = qHTS assay to identify small molecule antagonists of the estrogen receptor alpha (ER-alpha) signaling pathway using the BG1 cell line in the presence of 0.1 nM 17-beta-estradiol - cell viability counter screen (AID 1259241); further: nearly all actives have a fitted effect of over 40% in size
How it was run: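 Estradiol-stimulated (0.1 nM) VM7Luc4E2 cells exposed to compounds 22 hr; viability measured by fluorescence of cleaved CellTiter-Fluor substrate after 30 min.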

[2] = qHTS assay to identify small molecule antagonists of the androgen receptor (AR) signaling pathway using the MDA cell line in the presence of 0.5 nM R1881 - cell viability counter screen (AID 1259242); further: nearly all actives have a fitted effect of over 45% in size
How it was run: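 R1881 at 0.5 nM final stimulated MDA-kb2 cells during 16 hr compound treatment at 37C. Cytotoxicity read: CellTiter-Fluor fluorescence after 30 min.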

[3] = target: Androgen receptor (Homo sapiens) (UniProt P10275); experiment: qHTS assay to identify small molecule antagonists of the androgen receptor (AR) signaling pathway using the MDA cell line in the presence of 0.5 nM R1881 (AID 1259243); further: nearly all actives have a fitted effect of over 50% in size
How it was run: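 We exposed MDA-kb2 cells to compounds under 0.5 nM R1881 stimulation for 16 hr at 37C and quantified MMTV-driven luciferase by luminescence.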

[4] = qHTS assay to identify small molecule HDAC inhibitors (AID 1259364); further: potency means the concentration at half of the fitted maximal effect;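 further: wild-type HCT-116 cells with endogenous class I/II HDAC activity; nearly all actives have a fitted effect of over 45% in size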; on activity change, negative = inhibition: top concentration of the series differs between compounds
How it was run: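 Relative class I and II HDAC activity is taken from the luminogenic signal in HCT-116 cells, with compound exposure 2 hr and reagent development 30 min at room temperature.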

[5] = qHTS assay to identify small molecule HDAC inhibitors - cell viability counter screen (AID 1259365); further: series mostly up to about 92 µM; nearly all actives have a fitted effect of over 50% in size
How it was run: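 After overnight seeding at 1,500 cells per well, wild-type HCT-116 cultures took up compounds in DMSO for 2hr at 37 C. Viable cell content came from luminescence with CellTiter-Glo.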

[6] = qHTS assay to identify small molecule antagonists of the sonic hedgehog signaling (Shh) pathway - cell viability counter screen (AID 1259367); further: nearly all actives have a fitted effect of over 55% in size
How it was run: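 After a 4 hr settling period, 3T3 Gli1-Luc cells were treated with DMSO-dissolved chemicals and conditioned medium, kept 24 hr at 37C in 5% CO2, and assayed for viability by CellTiter-Fluor fluorescence following 1 hr reagent incubation.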

[7] = qHTS assay to identify small molecule agonists of the sonic hedgehog signaling (Shh) pathway (AID 1259368; calls by dose curve;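 further: NIH/3T3-derived 3T3Gli1-Luc cells carrying a stable Gli1-driven firefly luciferase reporter; series mostly up to about 92 µM; nearly all actives have a fitted effect of over 15% in size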)
How it was run: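 Mouse fibroblast (NIH/3T3) reporter cells with stably integrated Gli1-Luc were treated 24 hr with compound; firefly luciferase luminescence served as the read-out.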

[8] = target: Estrogen receptor (Homo sapiens) (UniProt P03372); experiment: qHTS assay to identify small molecule antagonists of the estrogen receptor alpha (ER-alpha) signaling pathway using the BG1 cell line in the presence of 0.1 nM 17-beta-estradiol (AID 1259244); further: nearly all actives have a fitted effect of over 50% in size
How it was run: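 VM7Luc4E2; 4xERE-luciferase; 0.1 nM E2 final; 22 h co-incubation, 37C; ONE-Glo luminescence after 30 min at room temperature.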

[9] = qHTS assay to identify small molecule phospholipidosis (PLD) inducers (AID 1259344; active means well fitted curve in the direction sought with a large enough effect; an effect the other way counts as inactive or inconclusive)
How it was run: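 HepG2 cells grown on collagen I take up LipidTOX Red while exposed to compound for 24 h; after fixation they are imaged at 20x and pit metrics are extracted.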

[10] = qHTS assay to identify small molecule agonists of the sonic hedgehog signaling (Shh) pathway - cell viability counter screen (AID 1259366); further: nearly all actives have a fitted effect of over 50% in size; further: potency means the concentration at half of the fitted maximal effect
How it was run: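 Same-well cytotoxicity read. Gli1-Luc reporter 3T3 cells; compounds 24hr, 37C/5% CO2; CellTiter-Fluor fluorescence.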
On the % scale 0 is the no-effect control and ±100 the full control effect.

Sequence of Androgen receptor (Homo sapiens) (P10275 whole entry, looked up): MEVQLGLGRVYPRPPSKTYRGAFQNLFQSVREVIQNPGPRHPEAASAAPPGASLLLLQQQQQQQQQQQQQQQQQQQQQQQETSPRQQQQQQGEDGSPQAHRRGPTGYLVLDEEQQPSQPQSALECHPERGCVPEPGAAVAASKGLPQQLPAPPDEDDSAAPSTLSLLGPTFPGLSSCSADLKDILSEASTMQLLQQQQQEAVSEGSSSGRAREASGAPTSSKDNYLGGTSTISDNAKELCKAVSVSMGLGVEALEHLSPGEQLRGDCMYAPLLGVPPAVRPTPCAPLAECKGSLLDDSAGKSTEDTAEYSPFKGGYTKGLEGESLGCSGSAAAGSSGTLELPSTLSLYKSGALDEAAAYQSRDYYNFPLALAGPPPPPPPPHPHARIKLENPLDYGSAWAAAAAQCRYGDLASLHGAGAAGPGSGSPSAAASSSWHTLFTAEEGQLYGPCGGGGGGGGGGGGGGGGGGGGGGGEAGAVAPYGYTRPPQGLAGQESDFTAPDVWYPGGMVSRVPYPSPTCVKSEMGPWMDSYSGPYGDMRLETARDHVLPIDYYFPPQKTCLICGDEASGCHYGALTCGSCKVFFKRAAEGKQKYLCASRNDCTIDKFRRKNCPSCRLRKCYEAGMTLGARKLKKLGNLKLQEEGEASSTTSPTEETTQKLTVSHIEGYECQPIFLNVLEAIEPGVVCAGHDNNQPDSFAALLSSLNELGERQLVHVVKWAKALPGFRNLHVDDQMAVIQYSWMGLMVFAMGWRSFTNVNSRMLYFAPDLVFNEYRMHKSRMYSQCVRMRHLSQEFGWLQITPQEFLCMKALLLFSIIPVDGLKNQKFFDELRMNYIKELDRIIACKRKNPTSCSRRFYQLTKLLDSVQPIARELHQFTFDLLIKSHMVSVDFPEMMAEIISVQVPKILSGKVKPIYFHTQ
Sequence of Estrogen receptor (Homo sapiens) (P03372 whole entry, looked up): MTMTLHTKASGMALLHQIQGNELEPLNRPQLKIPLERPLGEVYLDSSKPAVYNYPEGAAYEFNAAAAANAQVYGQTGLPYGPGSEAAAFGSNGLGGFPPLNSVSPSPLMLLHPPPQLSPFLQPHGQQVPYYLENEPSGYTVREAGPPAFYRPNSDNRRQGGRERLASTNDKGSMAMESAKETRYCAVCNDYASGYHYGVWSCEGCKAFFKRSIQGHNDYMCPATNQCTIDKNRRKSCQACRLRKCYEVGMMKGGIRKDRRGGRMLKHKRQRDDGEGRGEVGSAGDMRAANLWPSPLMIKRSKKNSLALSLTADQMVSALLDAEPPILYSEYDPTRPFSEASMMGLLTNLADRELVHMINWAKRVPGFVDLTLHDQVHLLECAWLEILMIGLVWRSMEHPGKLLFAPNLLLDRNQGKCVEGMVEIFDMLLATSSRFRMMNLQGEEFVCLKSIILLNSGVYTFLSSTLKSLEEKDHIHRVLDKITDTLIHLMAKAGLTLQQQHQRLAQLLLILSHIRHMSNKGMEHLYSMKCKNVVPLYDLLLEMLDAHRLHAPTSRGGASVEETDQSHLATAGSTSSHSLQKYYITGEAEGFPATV

COc1cc(CCC(C)=O)ccc1O
inactive: outcome [1] | outcome [2] | Potency [3] | Potency [4] | outcome [5] | outcome [6] | Potency [7]

CN(C)CCOC(c1ccc(Cl)cc1)c1ccccn1 (centres undefined)
inactive: outcome [1] | outcome [2] | outcome [8] | Potency [9] | Potency [4] | outcome [5] | Potency [7]

Cn1ccc2cc3c(cc21)CCN3C(=O)Nc1cccnc1
inactive: activity change, negative = cytotoxicity [1] -4.26% [at 19 µM] | viability change, negative = cytotoxic [2] -1.94% [at 19 µM] | activity change, negative = inhibition [8] 76.4% [at 19 µM] | Potency [9] | activity change, negative = cytotoxicity [5] -0.0806% [at 19 µM] | viability change, negative = cytotoxic [10] 4.12% [at 19 µM] | viability change, negative = cytotoxic [6] 4.69% [at 19 µM] | activity change [7] 11% [at 18.9 µM, hits give high values]
active: Potency [4] 11.6 µM

C#CC(O)C(CC)CCCC (centres undefined)
inactive: outcome [1] | outcome [2] | Potency [3] | Potency [4] | outcome [5] | Potency [7]

CC(C)[C@H](N)C(=O)OCCOCn1cnc2c(=O)[nH]c(N)nc21
inactive: outcome [1] | outcome [2] | outcome [8] | Potency [9] | Potency [4] | outcome [5] | Potency [10] | outcome [6] | Potency [7]

COC(=O)C1=C(C)NC(C)=C(C(=O)OCC(C)=O)C1c1ccccc1[N+](=O)[O-] (centres undefined)
active: Potency [10] 26.6 µM
inactive: outcome [1] | outcome [2] | outcome [8] | Potency [9] | Potency [4] | outcome [5] | Potency [7]

Nc1[nH]c(=O)ncc1F
inactive: outcome [1] | outcome [2] | outcome [8] | Potency [9] | Potency [4] | outcome [5] | Potency [10] | outcome [6] | Potency [7]

CCCOCC(C)OCC(C)O (centres undefined)
inactive: outcome [1] | outcome [2] | Potency [3] | Potency [4] | outcome [5] | Potency [10] | outcome [6] | Potency [7]

CC(=O)NC(Cc1ccccc1)C(=O)O (centres undefined)
inactive: outcome [1] | outcome [2] | outcome [8] | Potency [9] | Potency [4] | outcome [5] | Potency [10] | outcome [6] | Potency [7]

CC1CCN(CCCC(=O)c2ccc(F)cc2)CC1
inactive: outcome [1] | outcome [2] | outcome [8] | Potency [9] | Potency [4] | outcome [5] | Potency [10] | outcome [6] | Potency [7]

O=C1C(CCS(=O)c2ccccc2)C(=O)N(c2ccccc2)N1c1ccccc1 (centres undefined)
inactive: outcome [1] | outcome [2] | outcome [8] | Potency [9] | Potency [4] | outcome [5] | Potency [10] | outcome [6] | Potency [7]

COc1cc(O)cc(O)c1
inactive: outcome [1] | outcome [2] | outcome [8] | Potency [9] | Potency [4] | outcome [5] | Potency [10] | outcome [6] | Potency [7]

Cc1cc(C)cc(OCC2CNC(=O)O2)c1 (centres undefined)
inactive: outcome [1] | outcome [2] | outcome [8] | Potency [9] | Potency [4] | outcome [5] | Potency [10] | outcome [6] | Potency [7]

Nc1nc2c(ncn2CCC(CO)CO)c(=O)[nH]1
inactive: outcome [1] | outcome [2] | outcome [8] | Potency [9] | Potency [4] | outcome [5] | Potency [10] | Potency [7]

NS(=O)(=O)c1cc2c(cc1Cl)NC(CSCc1ccccc1)=NS2(=O)=O
inactive: outcome [1] | outcome [2] | outcome [8] | Potency [9] | Potency [4] | outcome [5] | Potency [10] | Potency [7]

C[N+](C)(C)CC[N+]1(C)Cc2c(Cl)c(Cl)c(Cl)c(Cl)c2C1
inactive: outcome [1] | outcome [2] | outcome [8] | Potency [9] | Potency [4] | outcome [5] | Potency [10] | Potency [7]

Oc1cc(O)c2c(c1)O[C@H](c1ccc(O)c(O)c1)[C@H](O)C2
inactive: outcome [1] | outcome [2] | outcome [8] | Potency [9] | Potency [4] | outcome [5] | Potency [10] | outcome [6] | Potency [7]

O=c1[nH]c2ccccc2c(=O)n1CCCl
inactive: outcome [1] | outcome [2] | Potency [3] | Potency [4] | outcome [5] | Potency [10] | Potency [7]

CCCCCOC(=O)Nc1nc(=O)n([C@@H]2O[C@H](C)[C@@H](O)[C@H]2O)cc1F
inactive: outcome [1] | outcome [2] | outcome [8] | Potency [9] | Potency [4] | outcome [5] | Potency [10] | Potency [7]

CCc1cc(S(=O)(=O)O)c2cc(C(C)C)cccc1-2
inactive: outcome [1] | outcome [2] | outcome [8] | PLD induction [9] -3.58% [at 7.66 µM] | Potency [4] | outcome [5] | Potency [10] | outcome [6] | Potency [7]

CCN(CC)S(=O)(=O)c1ccc(C(=O)O)cc1
inactive: outcome [1] | outcome [2] | outcome [8] | Potency [9] | Potency [4] | outcome [5] | Potency [10] | Potency [7]

CCN(CC)C(=O)c1ccc(O)c(OC)c1
inactive: outcome [1] | outcome [2] | outcome [8] | Potency [9] | Potency [4] | outcome [5] | Potency [10] | outcome [6] | Potency [7]

O=C(O)c1ccccc1-c1ccc(C(F)(F)F)cc1
inactive: outcome [1] | outcome [2] | outcome [8] | Potency [9] | Potency [4] | outcome [5] | Potency [10] | outcome [6] | Potency [7]

CCCOc1ccccc1-c1nc2n[nH]nc2c(=O)[nH]1
inactive: outcome [1] | outcome [2] | outcome [8] | Potency [9] | Potency [4] | outcome [5] | Potency [10] | outcome [6] | Potency [7]

OCc1ccccn1
inactive: outcome [1] | outcome [2] | outcome [8] | Potency [9] | Potency [4] | outcome [5] | Potency [10] | outcome [6] | Potency [7]
